Consider 81 sequences from publication PMC6602471.

The full ranking holds about 1,300 sequences; the median of “log fluorescence intensity” is about 8.3, and the highest 2% start at about 12. This is one part of a sample in which the highest values are shown more often than they occur.

The target of the assay is T1, ETS1 (Homo sapiens, UniProt P14921 1-441).
T1 sequence: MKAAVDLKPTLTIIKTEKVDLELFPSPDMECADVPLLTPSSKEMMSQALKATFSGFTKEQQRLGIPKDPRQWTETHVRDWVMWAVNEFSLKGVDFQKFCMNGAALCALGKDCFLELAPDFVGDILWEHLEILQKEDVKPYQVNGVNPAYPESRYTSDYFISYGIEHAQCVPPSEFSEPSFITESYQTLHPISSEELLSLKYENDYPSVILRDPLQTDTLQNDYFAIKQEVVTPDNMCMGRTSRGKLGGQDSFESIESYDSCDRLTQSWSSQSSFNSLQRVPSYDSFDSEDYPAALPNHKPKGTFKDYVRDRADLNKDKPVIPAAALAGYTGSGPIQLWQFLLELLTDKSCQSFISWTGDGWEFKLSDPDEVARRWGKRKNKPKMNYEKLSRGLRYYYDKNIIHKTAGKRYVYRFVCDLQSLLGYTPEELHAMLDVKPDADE
Nature of the assay: custom PBM; custom protein-binding microarray; buffer, salt, pH and temperature not stated; high values mean tight binding. The note with it: dsDNA, one strand shown.
For “CGGAAGTGTCGAAAACGTCGGATATCCGGTTCTTCTGTCTTGATTCGCTTGACGCTGCTG”, the binding signal is 12 log fluorescence intensity.
On to “CACAATTTTTACAGTAGTGTAGCACGCGTAACTCCTGTCTTGATTCGCTTGACGCTGCTG”, for which the binding signal is 8.33 log fluorescence intensity.
The result for “TACTGACATATATATGCGAATGCACATGAATAGACCGTCTTGATTCGCTTGACGCTGCTG” reads 8.43 log fluorescence intensity; that for “GCTGCTGCGGTGCATACCCCACCGGATGTGACCGCGGTCTTGATTCGCTTGACGCTGCTG”, 10.5 log fluorescence intensity; that for “CAGCATAGGACTTCTTCCCTGAAGCAATTGATAACGGTCTTGATTCGCTTGACGCTGCTG”, 8.34 log fluorescence intensity.
The result for “CAGCATAGGACTTGTTCCCTGAAGCAATTGATAACCGTCTTGATTCGCTTGACGCTGCTG” reads 8.34 log fluorescence intensity; that for “CGGAAGCGTCGTAAACGTCGGATATCCGGTTCTTCTGTCTTGATTCGCTTGACGCTGCTG”, 11.8 log fluorescence intensity.
The result for “GCTTCTGCGGTGCATACCCCACCGGATGTGACCCCGGTCTTGATTCGCTTGACGCTGCTG” reads 10.3 log fluorescence intensity; that for “TCCGGCTACCAGCTCCACCCACTTCCGGCCTTGTAGGTCTTGATTCGCTTGACGCTGCTG”, 13.1 log fluorescence intensity.
In the case of “TAAAGGGAAGACGGTTGTGGTAGTTCCGGGTATCAAGTCTTGATTCGCTTGACGCTGCTG”, the binding signal is 8.76 log fluorescence intensity.
Next, “CGGAAGTGTCGTAAACGTCGGATATCCGGTTCGTCTGTCTTGATTCGCTTGACGCTGCTG”: 11.9 log fluorescence intensity.
The result for “GGAAAAAGGCCCGGGGTAACACCGGAAGTGGGCTTAGTCTTGATTCGCTTGACGCTGCTG” reads 12.5 log fluorescence intensity.
The result for “GGAAAAAGGCCCAGTGTAACACCGGAAGTGGGCTTAGTCTTGATTCGCTTGACGCTGCTG” reads 12 log fluorescence intensity; that for “GGAAAAAGGCCCAGGGTAACACCGGAAATGGGCTTAGTCTTGATTCGCTTGACGCTGCTG”, 11.5 log fluorescence intensity.
“CGGAAGTGTCGTAAACGTCGGATATCTGGTTCTTCTGTCTTGATTCGCTTGACGCTGCTG”: the binding signal was 8.37 log fluorescence intensity.
As to “CAGCAAAGGACTTCTTCCCTGAAGCAATTGATAACCGTCTTGATTCGCTTGACGCTGCTG”, the binding signal is 8.31 log fluorescence intensity.
For “TAAAGGTAAGACGGTTGTGGTAGTTCCGGGTATTAAGTCTTGATTCGCTTGACGCTGCTG”, the binding signal is 8.54 log fluorescence intensity.
Next, “GTGTATAGGGTCCCATCCAACACACGTGTTAAAATGGTCTTGATTCGCTTGACGCTGCTG”: 8.3 log fluorescence intensity; “TACTGACTTATATATGCGAGTGCACATGAATAGACCGTCTTGATTCGCTTGACGCTGCTG”: 8.33 log fluorescence intensity.
The result for “TGTCGGGTAAGGGAATGTAGATCACTTGAATGAAAAGTCTTGATTCGCTTGACGCTGCTG” reads 8.32 log fluorescence intensity.
For the sequence “TCCGGCTACCAGCTTCACCCACTTCAGGCCTTGTAGGTCTTGATTCGCTTGACGCTGCTG”, the binding signal is 8.4 log fluorescence intensity.
The result for “CAGAATAGGACTTCTTCCCTGAAGCAATTGATAACCGTCTTGATTCGCTTGACGCTGCTG” reads 8.33 log fluorescence intensity.
The result for “GGAAAAAGGCCTAGGGTAACACCGGAAGTGGGCTTAGTCTTGATTCGCTTGACGCTGCTG” reads 12.1 log fluorescence intensity; that for “GATTAATTCCTGCCCTTATTCGCACGTGCCATAACAGTCTTGATTCGCTTGACGCTGCTG”, 10.3 log fluorescence intensity.
Take “CAGAAGTGTCGTAAACGTCGGATATCCGGTTCTTCTGTCTTGATTCGCTTGACGCTGCTG”: the binding signal is 12.1 log fluorescence intensity.
The result for “CGGAAGTGTCGTAAACGTCGGTTATCCGGTTCTTCTGTCTTGATTCGCTTGACGCTGCTG” reads 9.21 log fluorescence intensity; that for “TAAAGGGAAGACGGTTGTGGTAGTTCCGGGCATTAAGTCTTGATTCGCTTGACGCTGCTG”, 8.59 log fluorescence intensity; that for “CAGCATCGGACTTCTTCCCTGAAGCAATTGATAACCGTCTTGATTCGCTTGACGCTGCTG”, 8.4 log fluorescence intensity.
The result for “GCTGCTGCGGTGCATACCCCACCGGATGTGACCCTGGTCTTGATTCGCTTGACGCTGCTG” reads 10.1 log fluorescence intensity; that for “GCTGCTGCGGTGCATACCCCACCGGATGTGACCCAGGTCTTGATTCGCTTGACGCTGCTG”, 10.3 log fluorescence intensity; that for “CACAATTTTTACAGTAATGGAGCACGCGTAACTCCTGTCTTGATTCGCTTGACGCTGCTG”, 8.32 log fluorescence intensity.
Next, “TAAAGCGAAGACGGTTGTGGTAGTTCCGGGTATTAAGTCTTGATTCGCTTGACGCTGCTG”: 8.48 log fluorescence intensity.
For the sequence “TAAAGGAAAGACGGTTGTGGTAGTTCCGGGTATTAAGTCTTGATTCGCTTGACGCTGCTG”, the binding signal was 8.77 log fluorescence intensity.
Next, “CAGCATAGGACTTCTTCCCTGAAGGAATTGATAACCGTCTTGATTCGCTTGACGCTGCTG”: 8.32 log fluorescence intensity; “CTGAAGTGTCGTAAACGTCGGATATCCGGTTCTTCTGTCTTGATTCGCTTGACGCTGCTG”: 11.8 log fluorescence intensity.
The result for “GGAAAAAGGCCGAGGGTAACACCGGAAGTGGGCTTAGTCTTGATTCGCTTGACGCTGCTG” reads 12 log fluorescence intensity; that for “GGAAATAGGCCCAGGGTAACACCGGAAGTGGGCTTAGTCTTGATTCGCTTGACGCTGCTG”, 12 log fluorescence intensity; that for “GGAAAAAGGCCCAGGTTAACACCGGAAGTGGGCTTAGTCTTGATTCGCTTGACGCTGCTG”, 12 log fluorescence intensity.
The result for “GGAAAAAGGCCCAGGGTAACACCGGAAGTGGGGTTAGTCTTGATTCGCTTGACGCTGCTG” reads 12 log fluorescence intensity.
Take “CGGAAGTGTCGTAAACGTCGGATATCCGGTTTTTCTGTCTTGATTCGCTTGACGCTGCTG”: the binding signal is 11.9 log fluorescence intensity.
Next, “TAAACGGAAGACGGTTGTGGTAGTTCCGGGTATTAAGTCTTGATTCGCTTGACGCTGCTG”: 10.1 log fluorescence intensity.
The result for “TCCGGCTACCACCTCCACCCACTTCAGGCCTTGTAGGTCTTGATTCGCTTGACGCTGCTG” reads 8.32 log fluorescence intensity.
The result for “GGAAAAAGGCCCAGGGTAACACCGTAAGTGGGCTTAGTCTTGATTCGCTTGACGCTGCTG” reads 8.34 log fluorescence intensity.
“GGTAAAAGGCCCAGGGTAACACCGGAAGTGGGCTTAGTCTTGATTCGCTTGACGCTGCTG”: the binding signal was 11.9 log fluorescence intensity.
Next, “CGGAACTGTCGTAAACGTCGGATATCCGGTTCTTCTGTCTTGATTCGCTTGACGCTGCTG”: 11.8 log fluorescence intensity; “GCTGCTGCGGTGCATACCCCACCGGATGTGACCCGGGTCTTGATTCGCTTGACGCTGCTG”: 10.2 log fluorescence intensity.
Next, “AATTAATTTCTGCCCTTATTCGCACGTGCCATAACAGTCTTGATTCGCTTGACGCTGCTG”: 8.33 log fluorescence intensity; “CAGCATAGGACTTCTTCACTGAAGCAATTGATAACCGTCTTGATTCGCTTGACGCTGCTG”: 8.32 log fluorescence intensity.
Next, “GGAAAAAGGCCCAGGGTGACACCGGAAGTGGGCTTAGTCTTGATTCGCTTGACGCTGCTG”: 11.8 log fluorescence intensity.
For the sequence “TGTCGGGTAAGGGAATGTAGATCACGTGACTGAAAAGTCTTGATTCGCTTGACGCTGCTG”, the binding signal was 8.33 log fluorescence intensity.
The result for “TAAAGGGAAGACGGTTGTGGTAGTTCCGGGTATTAGGTCTTGATTCGCTTGACGCTGCTG” reads 8.47 log fluorescence intensity; that for “TCCGGCTACCAGCTGCACCCACTTCAGGCCTTGTAGGTCTTGATTCGCTTGACGCTGCTG”, 8.44 log fluorescence intensity; that for “GCTGCTGCGGTACATACCCCACCGGATGTGACCCCGGTCTTGATTCGCTTGACGCTGCTG”, 10.5 log fluorescence intensity.
“GATTAATTTCTGCCCTTATTCGAACGTGCCATAACAGTCTTGATTCGCTTGACGCTGCTG”: the binding signal is 8.42 log fluorescence intensity.
The result for “CTGGGACTTGACCCAACTCTGCCACGTGGGTCGATTGTCTTGATTCGCTTGACGCTGCTG” reads 8.33 log fluorescence intensity; that for “GATTAATTTCTGCCCTTATTCGTACGTGCCATAACAGTCTTGATTCGCTTGACGCTGCTG”, 8.36 log fluorescence intensity; that for “CCTGCTGCGGTGCATACCCCACCGGATGTGACCCCGGTCTTGATTCGCTTGACGCTGCTG”, 10.4 log fluorescence intensity.
The result for “CGGAAGTGTCGTAAACGTCGGATATCGGGTTCTTCTGTCTTGATTCGCTTGACGCTGCTG” reads 8.65 log fluorescence intensity; that for “GCTGCTGCGGTGCATACCCCACCGGATGTGACCCCAGTCTTGATTCGCTTGACGCTGCTG”, 10.1 log fluorescence intensity; that for “GGAAAAAGGCCCAGGGTAACACCGGATGTGGGCTTAGTCTTGATTCGCTTGACGCTGCTG”, 11 log fluorescence intensity.
Take “GTGTATAGGATCCCATCCAACACACGTGTTAAAATGGTCTTGATTCGCTTGACGCTGCTG”: the binding signal is 8.35 log fluorescence intensity.
The result for “GAAAGGGAAGACGGTTGTGGTAGTTCCGGGTATTAAGTCTTGATTCGCTTGACGCTGCTG” reads 8.75 log fluorescence intensity.
The result for “TAAAGGGAAGAGGGTTGTGGTAGTTCCGGGTATTAAGTCTTGATTCGCTTGACGCTGCTG” reads 8.6 log fluorescence intensity; that for “TCCTGCTACCAGCTCCACCCACTTCAGGCCTTGTAGGTCTTGATTCGCTTGACGCTGCTG”, 8.42 log fluorescence intensity; that for “TAAAGGGAAGACGGTTGTGGTAGTTCCGGGTAATAAGTCTTGATTCGCTTGACGCTGCTG”, 8.57 log fluorescence intensity.
The result for “TAAAGGGAAGACGGTTGTGGTAGTTGCGGGTATTAAGTCTTGATTCGCTTGACGCTGCTG” reads 8.38 log fluorescence intensity; that for “TAAAGGGAAGACGGTTGTGGTAGTTACGGGTATTAAGTCTTGATTCGCTTGACGCTGCTG”, 8.37 log fluorescence intensity.
With “GCTGCTGCGGTGCATACCTCACCGGATGTGACCCCGGTCTTGATTCGCTTGACGCTGCTG”, the binding signal was 9.97 log fluorescence intensity.
The result for “CGGAAGTGTCTTAAACGTCGGATATCCGGTTCTTCTGTCTTGATTCGCTTGACGCTGCTG” reads 11.6 log fluorescence intensity.
For the sequence “CGGAAGAGTCGTAAACGTCGGATATCCGGTTCTTCTGTCTTGATTCGCTTGACGCTGCTG”, the binding signal is 11.8 log fluorescence intensity.
Next, “TGGAAGTGTCGTAAACGTCGGATATCCGGTTCTTCTGTCTTGATTCGCTTGACGCTGCTG”: 11.9 log fluorescence intensity.
Next, “CCGAAGTGTCGTAAACGTCGGATATCCGGTTCTTCTGTCTTGATTCGCTTGACGCTGCTG”: 12 log fluorescence intensity; “GGAAAAAGGCCCAGGGTAACACCGGAAGTGGGCATAGTCTTGATTCGCTTGACGCTGCTG”: 12 log fluorescence intensity.
The result for “TAAAGGGAAGACGATTGTGGTAGTTCCGGGTATTAAGTCTTGATTCGCTTGACGCTGCTG” reads 8.5 log fluorescence intensity.
“TGTCGGGTAAGGGTATGTAGATCACGTGAATGAAAAGTCTTGATTCGCTTGACGCTGCTG”: the binding signal is 8.34 log fluorescence intensity.
The result for “CAGCATAGGACTTCGTCCCTGAAGCAATTGATAACCGTCTTGATTCGCTTGACGCTGCTG” reads 8.36 log fluorescence intensity; that for “TAAAGGGAAGACGGTTGTGGTAGTTCCGGGTAGTAAGTCTTGATTCGCTTGACGCTGCTG”, 8.59 log fluorescence intensity.
As to “CGGAAGTGTCGTAAACGTCGGAAATCCGGTTCTTCTGTCTTGATTCGCTTGACGCTGCTG”, the binding signal was 9.71 log fluorescence intensity.
As for “GCTGCTACGGTGCATACCCCACCGGATGTGACCCCGGTCTTGATTCGCTTGACGCTGCTG”, the binding signal is 10.3 log fluorescence intensity.
Next, “TAAAGGGAAGACGGTTGTAGTAGTTCCGGGTATTAAGTCTTGATTCGCTTGACGCTGCTG”: 8.81 log fluorescence intensity; “CGGAAGTGTCGTAAACGTCGGATATCCGGTTCTCCTGTCTTGATTCGCTTGACGCTGCTG”: 11.8 log fluorescence intensity.
